# Bioassay records as filed in PubChem BioAssay.
# This is a sample that favours compounds with a hit; in the whole collection about 2.7% have one here.
# rTrxR1 inhibitor = inhibitors of rat thioredoxin reductase 1; O89049; recombinant rTrxR1, NADPH fluorescence consumption, selenite substrate; Potency, µM (titrated, usually from 114 µM), inactives show top-dose activity change, negative = inhibition, hits mostly inhibitors; 390,000 tested, 1% active; AID 588453; also: % is scaled to controls: 0 for no effect and ±100 for the full control effect; nearly all actives have a fitted effect of over 65% in size
#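 Rat TrxR1 (90 nM in the dispensed reagent) was pre-reduced with 400 uM NADPH for 5 min at room temperature, then incubated with compound for 15 min. After 400 uM selenite was added, NADPH fluorescence (Ex 340/Em 450 nm) was followed for 8 min.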
# TrxR1 substrate = rat thioredoxin reductase 1 substrate activity. 390,000 tested, 0.01% active. purified TrxR1 substrate turnover, NADPH consumption readout. O89049. Potency, µM (highest dose often 114 µM), for inactives: top-dose activity change, negative = substrate turnover; also: % is scaled to controls: 0 for no effect and ±100 for the full control effect; nearly all actives have a fitted effect of over 50% in size
#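 Rat TrxR1, dispensed at 90 nM, was prereduced with 400 uM NADPH (final) for 5 min at ~22 deg C, then incubated with compound 15 min before 400 uM selenite. A first-read NADPH fluorescence drop versus no-compound background flagged substrates.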
# GLP-1R agonist = agonists of human GLP-1 receptor. HEK293 GLP-1R CRE-luciferase, luminescence, 4-6 h; cells express a hypersensitive GLP-1R form. Potency, µM (titrated, usually from 45.6 µM), without a hit: top-dose activation, actives largely listed as activators. 380,000 tested, 0.007% active; also: % of control where 0% means no effect
# GLP1R cytotox = cytotoxicity counter-screen for GLP-1 receptor inverse agonists; HEK293 cAMP-luciferase reporter cells, luminescence, 24 h; Potency, µM (doses to about 38.3 µM), for the others: top-dose activity change, negative = inhibition, hits mostly inhibitors; 410,000 tested, 0.13% active; AID 624418;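 also: loss of luciferase light is scored as toxicity; % is scaled to controls: 0 for no effect and ±100 for the full control effect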
#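 Here, cytotoxicity is scored as loss of luminescence. The MLSMR collection was tested on cells seeded in medium containing 10% Nu serum, with a 24 hr compound exposure preceded by 12 hours of culture.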
# IDH1 R132H inh = human IDH1 R132H inhibition; 390,000 tested, 0.093% active; Potency, µM (series often up to 76.6 µM), without a hit: at the top dose activity change, negative = inhibition, actives largely listed as inhibitors; IDH1-R132H enzyme, NADPH consumption, diaphorase/resazurin fluorescence; O75874; also: % is scaled to controls: 0 for no effect and ±100 for the full control effect; nearly all actives have a fitted effect of over 65% in size
# Target sequence (O75874 whole entry R132H, stated change not applied): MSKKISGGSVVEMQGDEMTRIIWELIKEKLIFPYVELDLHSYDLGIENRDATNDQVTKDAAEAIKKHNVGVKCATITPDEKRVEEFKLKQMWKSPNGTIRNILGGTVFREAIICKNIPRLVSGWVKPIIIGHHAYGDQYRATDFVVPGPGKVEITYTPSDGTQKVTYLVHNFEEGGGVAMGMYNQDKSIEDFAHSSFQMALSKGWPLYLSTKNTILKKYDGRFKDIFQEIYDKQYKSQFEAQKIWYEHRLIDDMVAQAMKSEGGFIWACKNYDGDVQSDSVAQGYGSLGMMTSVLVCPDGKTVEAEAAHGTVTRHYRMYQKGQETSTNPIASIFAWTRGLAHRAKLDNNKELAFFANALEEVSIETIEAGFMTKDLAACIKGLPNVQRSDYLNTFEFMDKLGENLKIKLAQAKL
#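 IDH1-R132H (0.5 ug/mL dispensed) in pH 7.5 Tris buffer was preincubated 30 min with compound, then given a substrate mix of 0.016 mM NADPH and 2 mM alpha-KG for 80 min at room temperature; remaining NADPH was read by diaphorase/resazurin fluorescence.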
# GLP1R inv ag = GLP-1 receptor (human) inverse agonism; P43220; HEK293 GLP-1R CRE-luciferase, luminescence, 24 h; GLP-1R form is constitutively active; Potency, µM (series often up to 38.3 µM), for the others: top-dose activity change, negative = inhibition, actives largely listed as inhibitors; 410,000 tested, 1.6% active; AID 624417; also: % is scaled to controls: 0 for no effect and ±100 for the full control effect; nearly all actives have a fitted effect of over 55% in size
#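 Stable HEK293 clone (constitutively active GLP-1R + cAMP-response luciferase); 200 cells/uL plated, 12 h pre-culture, compound 24 hr, 37 deg C/5% CO2; detection reagent 12 min RT; luminescence.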
# Numbers without * were called inactive; ? = inconclusive; . = not tested or not shown; [ ] = dose if it differs, or a comment. Calls follow the shape of the dose curve; as a rule, active = well fitted curve in the direction sought with a large enough effect; inconclusive = small, poorly fitted or top-dose-only effect, or another doubt; inactive = no such curve, though single readings can be large; an effect the other way counts as inactive or inconclusive. Potency is read from the fitted curve at half-maximal effect.
SMILES,rTrxR1 inhibitor,TrxR1 substrate,GLP-1R agonist,GLP1R cytotox,IDH1 R132H inh,GLP1R inv ag
CC(C)CCNC(=O)Cn1nc(N2CCN(c3ccccc3)CC2)ccc1=O,9.1%[57.1 µM],3.0%[57.1 µM],.,-6.7%,0.0%,2.0%
Cc1ccc(S(=O)(=O)NNC(=O)c2cccnc2)cc1,17.8%,2.6%,4.5%,5.8%,5.7%,14.3%
Cc1ccc(NC(=O)Nc2cc(C(F)(F)F)c[nH]c2=O)cc1,7.4%,-7.2%,11.5%,-10.7%,-3.7%,10µM*
CC(C)CN(C)c1ccc(/C=C2\C=Cc3ccccc32)cc1,44.7µM*,-3.4%,.,.,.,.
O=C(c1ccc(Cl)cc1)C(CN1CCCCC1)c1ccccc1 (stereo unspecified),25.1µM*,3.6%,-3.1%,-17.2%,3.8%,?
O=C(Cc1ccccc1)Nc1ccc(NC(=O)C2CCCCC2)nc1,21.1%[11.4 µM],3.5%[11.4 µM],4.5%,-15.9%,3.8%,7.08µM*
CCc1cc(C(=O)Nc2cc(S(=O)(=O)N(CC)CC)ccc2N2CCOCC2)sc1C,-5.4%,2.1%,5.4%,-1.6%,-1.2%,7.94µM*
Cc1oc2ncn(C)c(=O)c2c1C(=O)NCCCN1CCCC(C)C1 (stereo unspecified),1.8%,-3.8%,.,-7.3%,-10.0%,?
CC1CCCCN1C(=O)CSc1nc(C2CC2)nc2ccccc12 (stereo unspecified),11.5%,-2.2%,16.4%,?,-1.9%,7.94µM*
Cc1ccc(NC(=O)N2CCc3c([nH]c4ccccc34)C2c2ccccc2F)c(Cl)c1 (stereo unspecified),16.3%,-4.0%,.,-12.2%,-8.0%,10µM*
Cc1cccc(-c2nc(CS(=O)CC(=O)N3CC(C)CC(C)C3)c(C)o2)c1 (stereo unspecified),39.8µM*,0.3%,-4.5%,-13.2%,-8.9%,-23.1%
CCC(=O)NC(c1ccccc1)c1c(OC(C)=O)ccc2ccccc12 (stereo unspecified),17.3%[57.1 µM],13.4%[57.1 µM],6.5%,7.2%,11.4%,?
Oc1ccc(Cc2ccccc2)c2cccnc12,22.0%,4.7%,25.6%,5.0%,0.5%,6.31µM*
C/C(=N\NC(=O)c1cc(-c2cccs2)nc2ccccc12)c1ccccn1,-5.0%,34.0%,7.5%,?,0.5%,2.82µM*
O=C(NNc1ccccc1)c1sc2ccccc2c1Cl,-9.1%,-7.9%,.,.,.,.
Oc1ccc(NCc2ccccc2OCc2ccccc2)cc1,?,-0.4%,14.2%,?,16.9%,8.3%
COc1cccc(N2CCN(c3ncnc4c3[nH]c3ccc(F)cc34)CC2C)c1 (stereo unspecified),-15.4%,-0.3%,-53.8%,3.16µM*,2.1%,?
O=[N+]([O-])c1ccc(-[n+]2ccc3ccccc3c2)c([N+](=O)[O-])c1,0.891µM*,-7.4%,-9.6%,12.6µM*,1.5%[38.3 µM],?
CN1CCc2cccc3c2[C@H]1Cc1ccc(O)c(O)c1-3,22.4µM*,10.3%,-3.9%,?,9.1%,9.5%
Cc1ccc(S(=O)(=O)NCc2ccc(C(=O)N3CCN(c4ccccn4)CC3)cc2)cc1,-6.8%,-2.4%,-5.7%,-23.6%,4.8%,12.6µM*
Cc1ccccc1CN1CCN(C(=O)c2cccc3ccccc23)CC1,8.0%,0.4%,1.8%,-6.8%,2.1%,10µM*
CC(=O)c1sc2c(c1C)c(=O)n(-c1ccc(Cl)cc1)c(=O)n2Cc1cc(=O)n2cc(Cl)ccc2n1,4.6%,4.9%,.,0.6%,-12.4%,2.3%
Cc1[nH][nH]c(=O)c1C(c1c(C)[nH][nH]c1=O)c1cn(Cc2ccc(F)cc2)c2ccccc12,?,?,10.8%,?,-15.9%,2µM*
COC(=O)/C(C#N)=C/c1c(N2CCN(c3ccccc3)CC2)nc2ccccn2c1=O,-8.6%,-9.3%,19.7%,-5.2%,-2.6%,38.2%
COc1cccc(NC(=O)CN2C(=O)CC(c3ccco3)Sc3ccccc32)c1 (stereo unspecified),12.9%,-6.1%,3.8%,-3.7%,-2.8%,?
SMILES,rTrxR1 inhibitor,TrxR1 substrate,GLP-1R agonist,GLP1R cytotox,IDH1 R132H inh,GLP1R inv ag
Cc1ccc(NS(=O)(=O)c2ccc3c(c2)NC(=O)CO3)cc1Cl,23.5%,-3.7%,-1.1%,-9.8%,-4.7%,10µM*
CCN(C(=O)COC(=O)/C=C/c1ccco1)C1CCCCC1,35.5µM*,-5.7%,2.9%,-4.6%,1.4%,2.6%
CCC(=O)OCCNc1cc(Sc2nc3ccccc3s2)c2nonc2c1[N+](=O)[O-],0.282µM*,-1.3%,-0.6%,3.7%,3.6%,4.2%
COc1cccc(Cn2cnc3c(cnn3C(C)(C)C)c2=O)c1,18.1%,0.8%,.,.,.,.
COc1ccc(NC(=O)Cn2ncc(Cl)c(Cl)c2=O)cc1S(=O)(=O)N1CCOCC1,28.2µM*,-3.0%,-51.2%,-14.5%,5.6%,?
Cc1ccc(-c2nc(CS(=O)CC(=O)NCCN3CCCC3)c(C)o2)cc1 (stereo unspecified),-2.9%[57.1 µM],8.4%,-1.7%,-5.5%,17.7%,-12.3%
O=S(=O)(NCC(c1ccco1)N1CCCCC1)c1cccc(C(F)(F)F)c1 (stereo unspecified),20.1%,-2.8%,3.0%,-1.1%,0.9%,11.2µM*
COc1ccccc1-c1cc(C(F)(F)F)nc(S(=O)(=O)CCCC(=O)NCc2ccc(F)cc2)n1,?,149.0%,-22.0%,21.3%[0.307 µM],-1.6%,-3.7%[0.307 µM]
c1ccc2nc(N3CCCC3)c(N3CCCCC3)nc2c1,16.7%,14.8%,13.4%,8.8%,4.0%,11.2µM*
Cc1c(Cl)cccc1NC(=O)CCn1nc(C)c2c(C)n(-c3ccccc3)nc2c1=O,42.2%,7.9%,.,0.5%,-0.2%,-0.7%
CN(C)N=Nc1ccc(/C=C2\C=Cc3ccccc32)cc1,-2.0%,-0.4%,.,.,.,.
C[C@H]1CN([C@@H](C)CO)C(=O)c2cccc(NC(=O)c3ccncc3)c2O[C@H]1CN(C)C(=O)Nc1ccccc1,56.2µM*,3.5%,2.1%,1.0%,0.0%,8.5%
COc1ccc(CCN(C)CC(O)COc2c(C)ccc(C)c2C)cc1OC (stereo unspecified),2.8%,-0.1%,1.3%,1.8%,-6.8%,?
O=C(NC1CCCCC1)C1c2ccccc2OCC(=O)N1CCc1c[nH]c2ccccc12 (stereo unspecified),.,.,-2.3%,-12.6%,.,-8.7%
CCCN1CNc2c(c(=O)[nH]c(=S)n2CCc2cc(C)ccc2C)C1,6.9%,2.3%,.,.,.,.
Cc1cc(NC(=O)C2CCCN(S(=O)(=O)c3cn(C)cn3)C2)ccc1Br (stereo unspecified),-11.2%[57.1 µM],-9.1%[57.1 µM],.,-0.1%,0.2%,-26.1%
